# Data: publication PMC7862700, “An all-to-all approach to the identification of sequence-specific readers for epigenetic DNA modifications on cytosine”
# Assays:
# Assay in all cases: DAPPL (digital affinity profiling via proximity ligation, sequencing); 10 mM Tris-HCl pH 7.5, 50 mM NaCl, 1 mM DTT, 4% glycerol, room temperature, 30 min; GST-TFs on glutathione beads, 16-mer random dsDNA library, 0.1% formaldehyde crosslink after washing; high values mean tight binding
# Settings in all cases: protein: recombinant; tags: N-terminal GST; dsDNA, one strand shown
# ETV2 = target: T1, ETV2 (Homo sapiens, UniProt O00321 1-342)
# T1 sequence: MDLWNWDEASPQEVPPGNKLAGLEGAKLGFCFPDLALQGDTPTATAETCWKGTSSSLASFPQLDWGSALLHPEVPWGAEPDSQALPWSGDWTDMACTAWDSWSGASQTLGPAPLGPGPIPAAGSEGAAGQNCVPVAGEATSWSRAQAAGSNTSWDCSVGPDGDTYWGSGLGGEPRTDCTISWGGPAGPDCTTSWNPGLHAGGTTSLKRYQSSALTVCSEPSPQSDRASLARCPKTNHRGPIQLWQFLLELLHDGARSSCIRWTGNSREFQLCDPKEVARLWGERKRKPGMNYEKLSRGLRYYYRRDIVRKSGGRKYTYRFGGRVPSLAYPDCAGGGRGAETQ
# In short: (§1)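 Binding signal is each hexamer's read frequency for a factor divided by its frequency in the tag-only sample. The factors were GST-fused human transcription factors from yeast, captured on glutathione beads, DNA-barcoded and pooled with that sample. Pools were incubated with 200 nmole of a random double-stranded 16-mer DNA library in Tris/NaCl/DTT/glycerol buffer at room temperature for 30 min, then washed, crosslinked with 0.1% formaldehyde, proximity-ligated with BsaI/T4 ligase (1 h, 37 °C), PCR-amplified and sequenced on an Illumina NextSeq500.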
# ELF3 = target: T2, ELF3 (Homo sapiens, UniProt P78545 1-371)
# T2 sequence: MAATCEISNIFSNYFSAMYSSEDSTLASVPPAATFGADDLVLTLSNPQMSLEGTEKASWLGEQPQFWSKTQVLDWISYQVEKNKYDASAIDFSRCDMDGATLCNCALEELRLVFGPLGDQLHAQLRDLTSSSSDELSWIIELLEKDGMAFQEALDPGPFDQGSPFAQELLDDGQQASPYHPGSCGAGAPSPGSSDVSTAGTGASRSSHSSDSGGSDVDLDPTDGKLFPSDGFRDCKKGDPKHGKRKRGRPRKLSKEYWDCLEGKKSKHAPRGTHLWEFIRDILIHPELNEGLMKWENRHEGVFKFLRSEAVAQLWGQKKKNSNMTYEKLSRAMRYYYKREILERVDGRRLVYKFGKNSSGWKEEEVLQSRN
# In short: as §1
# ETV1 = ETV1 (Homo sapiens, UniProt P50549 1-477)
# ETV1, sequence (P50549 whole entry): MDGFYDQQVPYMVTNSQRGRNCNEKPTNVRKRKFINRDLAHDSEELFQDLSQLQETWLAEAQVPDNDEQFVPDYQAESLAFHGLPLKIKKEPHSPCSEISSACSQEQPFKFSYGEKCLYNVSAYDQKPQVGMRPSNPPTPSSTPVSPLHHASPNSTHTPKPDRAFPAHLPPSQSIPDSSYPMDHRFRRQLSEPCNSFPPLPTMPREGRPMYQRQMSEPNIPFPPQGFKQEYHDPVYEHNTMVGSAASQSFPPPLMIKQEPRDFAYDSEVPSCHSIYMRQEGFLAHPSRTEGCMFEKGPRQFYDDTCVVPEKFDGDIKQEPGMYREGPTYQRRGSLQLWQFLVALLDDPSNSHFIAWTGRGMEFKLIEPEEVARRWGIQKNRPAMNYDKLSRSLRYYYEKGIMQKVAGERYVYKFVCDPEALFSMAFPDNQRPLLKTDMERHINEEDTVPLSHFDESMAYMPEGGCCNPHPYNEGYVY
# In short: as §1
# ERF = target: T3, ERF (Homo sapiens, UniProt P50548 1-548)
# T3 sequence: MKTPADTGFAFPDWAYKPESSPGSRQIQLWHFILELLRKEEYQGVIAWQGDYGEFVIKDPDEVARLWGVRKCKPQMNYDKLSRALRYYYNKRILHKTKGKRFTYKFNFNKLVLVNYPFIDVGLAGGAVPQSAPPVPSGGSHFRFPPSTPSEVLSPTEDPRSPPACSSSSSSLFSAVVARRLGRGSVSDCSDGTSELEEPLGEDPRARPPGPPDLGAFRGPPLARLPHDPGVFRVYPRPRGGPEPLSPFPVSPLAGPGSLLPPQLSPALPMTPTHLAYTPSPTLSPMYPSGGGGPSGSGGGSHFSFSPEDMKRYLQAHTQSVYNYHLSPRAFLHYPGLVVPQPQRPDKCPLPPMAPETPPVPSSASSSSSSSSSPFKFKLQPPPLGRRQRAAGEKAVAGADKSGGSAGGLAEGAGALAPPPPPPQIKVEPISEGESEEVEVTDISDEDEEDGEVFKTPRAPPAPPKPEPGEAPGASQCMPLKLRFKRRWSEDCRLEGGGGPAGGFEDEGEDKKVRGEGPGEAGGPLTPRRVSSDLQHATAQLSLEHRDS
# In short: as §1
# ETV3L = target: T4, ETV3L (Homo sapiens, UniProt Q6ZN32 1-361)
# T4 sequence: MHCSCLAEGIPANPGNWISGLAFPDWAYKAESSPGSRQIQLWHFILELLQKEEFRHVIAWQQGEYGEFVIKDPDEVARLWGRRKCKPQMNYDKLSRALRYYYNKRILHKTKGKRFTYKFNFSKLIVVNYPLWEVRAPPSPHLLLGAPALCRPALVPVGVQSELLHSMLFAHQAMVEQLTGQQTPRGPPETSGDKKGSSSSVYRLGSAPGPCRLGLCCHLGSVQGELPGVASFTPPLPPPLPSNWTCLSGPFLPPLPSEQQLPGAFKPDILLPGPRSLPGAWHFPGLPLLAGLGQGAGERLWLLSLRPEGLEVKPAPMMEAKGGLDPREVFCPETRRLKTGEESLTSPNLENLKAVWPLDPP
# In short: as §1
# ETS2 = target: T5, ETS2 (Homo sapiens, UniProt P15036 1-469)
# T5 sequence: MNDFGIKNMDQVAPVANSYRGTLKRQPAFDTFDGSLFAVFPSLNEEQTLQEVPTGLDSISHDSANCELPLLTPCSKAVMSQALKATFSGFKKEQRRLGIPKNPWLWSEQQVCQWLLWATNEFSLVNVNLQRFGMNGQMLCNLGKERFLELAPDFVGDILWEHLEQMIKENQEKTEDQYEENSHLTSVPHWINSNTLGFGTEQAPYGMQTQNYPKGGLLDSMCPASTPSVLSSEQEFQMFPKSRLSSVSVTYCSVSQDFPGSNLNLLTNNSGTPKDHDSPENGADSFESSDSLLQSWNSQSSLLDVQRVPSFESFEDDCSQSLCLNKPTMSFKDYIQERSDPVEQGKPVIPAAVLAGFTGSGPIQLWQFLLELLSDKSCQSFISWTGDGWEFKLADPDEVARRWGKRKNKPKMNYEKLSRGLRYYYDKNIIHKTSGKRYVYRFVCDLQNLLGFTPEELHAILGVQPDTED
# In short: as §1
# SPDEF = target: T6, SPDEF (Homo sapiens, UniProt O95238 1-335)
# T6 sequence: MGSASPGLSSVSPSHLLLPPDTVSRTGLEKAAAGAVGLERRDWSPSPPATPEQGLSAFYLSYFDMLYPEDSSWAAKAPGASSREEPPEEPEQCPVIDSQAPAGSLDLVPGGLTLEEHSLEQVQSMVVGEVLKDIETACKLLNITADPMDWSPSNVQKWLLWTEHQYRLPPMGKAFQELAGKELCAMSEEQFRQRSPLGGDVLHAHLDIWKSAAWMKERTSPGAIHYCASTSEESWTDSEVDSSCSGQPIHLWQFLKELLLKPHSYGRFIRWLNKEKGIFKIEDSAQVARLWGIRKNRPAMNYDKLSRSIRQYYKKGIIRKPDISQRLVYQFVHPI
# In short: as §1
# ETV7 = target: T7, ETV7 (Homo sapiens, UniProt Q9Y603 1-341)
# T7 sequence: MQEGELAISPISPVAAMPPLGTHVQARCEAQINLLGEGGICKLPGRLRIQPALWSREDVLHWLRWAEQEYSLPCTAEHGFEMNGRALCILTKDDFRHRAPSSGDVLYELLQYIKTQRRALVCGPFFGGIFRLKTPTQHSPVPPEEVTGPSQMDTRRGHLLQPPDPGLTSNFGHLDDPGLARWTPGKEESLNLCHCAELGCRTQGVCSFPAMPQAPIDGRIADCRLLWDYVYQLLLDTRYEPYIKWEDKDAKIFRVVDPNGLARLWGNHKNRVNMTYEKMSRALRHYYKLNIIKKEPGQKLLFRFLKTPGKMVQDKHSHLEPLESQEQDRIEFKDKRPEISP
# In short: as §1
# ETV3 = target: T8, ETV3 (Homo sapiens, UniProt P41162-2 1-143)
# T8 sequence: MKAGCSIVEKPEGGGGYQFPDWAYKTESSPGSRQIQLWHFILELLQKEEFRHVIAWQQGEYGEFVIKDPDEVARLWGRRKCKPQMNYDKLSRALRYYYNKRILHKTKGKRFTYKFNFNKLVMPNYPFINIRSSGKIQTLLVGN
# In short: as §1
# ETV6 = ETV6 (Homo sapiens, UniProt P41212 1-452)
# ETV6, sequence (P41212 whole entry): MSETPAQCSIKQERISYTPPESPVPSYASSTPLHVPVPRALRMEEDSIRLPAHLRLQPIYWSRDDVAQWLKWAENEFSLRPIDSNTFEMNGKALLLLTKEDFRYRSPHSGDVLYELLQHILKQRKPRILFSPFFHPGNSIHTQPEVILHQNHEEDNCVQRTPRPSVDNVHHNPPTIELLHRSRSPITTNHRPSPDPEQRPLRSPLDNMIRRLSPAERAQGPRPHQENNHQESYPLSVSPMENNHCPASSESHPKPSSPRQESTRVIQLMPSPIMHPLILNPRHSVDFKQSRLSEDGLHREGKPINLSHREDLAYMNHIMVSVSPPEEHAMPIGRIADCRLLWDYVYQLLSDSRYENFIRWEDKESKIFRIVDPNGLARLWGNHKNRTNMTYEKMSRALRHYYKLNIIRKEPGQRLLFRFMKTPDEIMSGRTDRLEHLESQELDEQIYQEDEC
# In short: as §1
sequence,measurement,setting,value
AAGATC,binding signal,ETV2,"1.13 fold enrichment (6-mer frequency, TF over GST control)"
same,binding signal,ELF3,"1.15 fold enrichment (6-mer frequency, TF over GST control)"
same,binding signal,ETV1,"1.08 fold enrichment (6-mer frequency, TF over GST control)"
same,binding signal,ERF,"1.12 fold enrichment (6-mer frequency, TF over GST control)"
same,binding signal,ETV3L,"1.03 fold enrichment (6-mer frequency, TF over GST control)"
same,binding signal,ETS2,"1.05 fold enrichment (6-mer frequency, TF over GST control)"
same,binding signal,SPDEF,"1.27 fold enrichment (6-mer frequency, TF over GST control)"
same,binding signal,ETV7,"1.08 fold enrichment (6-mer frequency, TF over GST control)"
same,binding signal,ETV3,"1.12 fold enrichment (6-mer frequency, TF over GST control)"
same,binding signal,ETV6,"1.01 fold enrichment (6-mer frequency, TF over GST control)"
